Test results taken from PubChem BioAssay (NCI).
This is part of a sample that, as a whole, favours compounds with a hit. Of some 79,000 tested, about 15% had one in any assay. A number with no mark means an inactive call. The source made the active and inactive calls. No stated cut-off is given here; in the data, active means growth inhibition above about 70%; inactive means the rest.

assay: NCI Yeast Anticancer Drug Screen. Data for the rad50 strain (AID 155);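 further: 0% = growth of vehicle-only cultures of the same strain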; conditions: S. cerevisiae rad50 strain growth inhibition; at 50.0 µM; hits give high values
Method in brief: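 Growth of the mutant yeast was measured after compound exposure and referenced to vehicle-treated cultures.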

| SMILES | growth inhibition |
| --- | --- |
| O=S1(=O)CC(N2CCOCC2)C2=C(O1)c1sc(-c3ccccc3)nc1CC2 (configuration not stated) | -16.8% |
| O=C(Cn1c(-c2ccccc2)cc2ccccc21)N1CCOCC1 | -0.45% |
| CCOC(=O)/C(C(C)=O)=C1\C(=O)c2ccccc2-c2ccccc21 | 21.6% |
| COC(=O)C1=C(C(=O)OC)C2(C3C(SC)=CC(C)(C)CC3S1)N(Cc1ccccc1)CCN2Cc1ccccc1 (configuration not stated) | -7.65% |
| CCCO[C@@H]1[C@@H](OC(C)=O)[C@@H](OC(C)=O)C(C)(C)/C=C/[C@H](C)C(=O)[C@@]2(OC(C)=O)C[C@@](C)(OC(C)=O)[C@H](OC(C)=O)[C@@H]2[C@H]2OC(=O)CC[C@@]12OC(=O)c1ccccc1 | -14.7% |
| O=C(NC1=C(Cl)C(=O)c2ccccc2C1=O)C(=O)c1c(O)c2ccccc2oc1=O | 83.5% (active) |
| Clc1ccc2c(N3CCC(CCC4CCN(c5ncnc6cc(Cl)ccc56)CC4)CC3)ncnc2c1 | -17.9% |
| Cn1cnnc1Sc1c([N+](=O)[O-])nc(-c2ccc([N+](=O)[O-])cc2)n1C | -3.5% |
| COc1ncn(C2CC(OC(=O)c3ccc(C)cc3)C(COC(=O)c3ccc(C)cc3)O2)c(=O)n1 (configuration not stated) | -8.3% |
| CC(C)Cn1cnc2c(Cl)nc3ccccc3c21 | -38.5% |
| O=c1cc(-c2ccc(F)cc2)oc2ccccc12 | 40% |
| CC(=O)OCC12CCC(C)=CC1O[C@H]1[C@@H](OC(C)=O)[C@H](OC(C)=O)[C@]2(C)[C@@]12CO2 (some centres not stated) | 24.6% |
